Measurements published in PubChem BioAssay AID1159580 (chemical genetic matrix, 2015).
The whole screen tested about 5,500 compounds, of which about 2,000 (36%) were called active. Another 18% or so got no clear call; they are omitted. No stated cut-off is given here; in the data, active means normalized growth mostly below about 0.91 (no sharp cut-off); inconclusive means no clear call, values can overlap the other calls; inactive means mostly above about 0.92. Some of the results follow.

Experiment: chemical genetic growth profiling, strain panel (AID 1159580);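 further: tested at 20 µM; growth read once vehicle control cultures reached saturation at 30 °C; 1 = growth at the plate median or of vehicle wells; lower values mean less growth of the strain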
Conditions: S. cerevisiae deletion strains, growth OD

Measured: normalized growth

CC1(C)C2CCC1(C)C(O)C2 (stereo not drawn)
inactive: locus YHR030C, strain SLT2, hits give low values 0.98 | locus YHR079C, strain IRE1, hits give low values 0.981 | locus YJL095W, strain BCK1, hits give low values 0.999 | locus YJR066W, strain TOR1, hits give low values 0.923 | locus YLR113W, strain HOG1, hits give low values 0.991 | locus YNL183C, strain NPR1, hits give low values 0.947 | locus YOR231W, strain MKK1, hits give low values 0.992 | locus YPL256C, strain CLN2, hits give low values 0.993
